Experimental data as given in PubChem BioAssay (Tox21).
Records with an inconclusive call do not appear. Active and inactive are the calls of the source. Unless noted, the call rests on the fitted dose curve; in most records, active means well fitted curve in the direction sought with a large enough effect in the repeat runs; inconclusive means weak or mixed curves; inactive means no such curve, though single readings can be large; an effect the other way counts as inactive or inconclusive.

How the values were obtained:
[1] = qHTS assay to identify small molecule agonists of the peroxisome proliferator-activated receptor delta (PPARd) signaling pathway - cell viability counter screen (AID 743211); further: nearly all actives have a fitted effect of over 55% in size
Outline: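 HEK293H PPARd-bla, 3000 cells/well; 5 h preincubation 37C/5% CO2; cpd in DMSO, 17 h 37C; B/G FRET substrate 2 h RT; CellTiter-Glo 30 min RT, luminescence.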

[2] = biological target: Peroxisome proliferator-activated receptor delta (Homo sapiens) (UniProt Q03181); assay: qHTS assay to identify small molecule agonists of the peroxisome proliferator-activated receptor delta (PPARd) signaling pathway (AID 743212; calls by dose curve)
Outline: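 GeneBLAzer PPARd UAS-bla HEK293H cells (beta-lactamase reporter under UAS control), plated and rested 5 h at 37 C, then exposed to compounds in DMSO at 37 C; LiveBLAzer B/G FRET substrate added, 2 h room temperature, fluorescence read.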

[3] = qHTS assay to identify small molecule antagonists of the peroxisome proliferator-activated receptor delta (PPARd) signaling pathway - cell viability counter screen (AID 743213); further: nearly all actives have a fitted effect of over 50% in size; further: potency means the concentration at half of the fitted maximal effect
Outline: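 In this counter screen, HEK293H cells carrying a UAS-beta-lactamase reporter are co-treated with test compounds and 300 nM L165041 (final) for 17 h at 37 C; cell viability is quantified by CellTiter-Glo luminescence.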

[4] = biological target: Peroxisome proliferator-activated receptor delta (Homo sapiens) (UniProt Q03181); assay: qHTS assay to identify small molecule antagonists of the peroxisome proliferator-activated receptor delta (PPARd) signaling pathway (AID 743215; active means well fitted inhibition curve with a large enough effect in the signal ratio in the repeat runs, not every such curve was filed as active; the % refers to the signal ratio;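 further: cells stimulated with agonist L165041 at 300 nM final during compound exposure; series mostly up to about 62 µM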)
Outline: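 HEK293H UAS-bla, PPARd; agonist L165041 300 nM final with cpd in DMSO; 37 C 17 h; FRET substrate, RT 2 h; fluorescence intensity.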

[5] = biological target: Bile acid receptor (Homo sapiens) (UniProt Q96RI1); assay: qHTS assay to identify small molecule antagonists of the farnesoid-X-receptor (FXR) signaling pathway (AID 743217; active means well fitted inhibition curve with a large enough effect in the signal ratio in the repeat runs, not every such curve was filed as active; the % refers to the signal ratio)
Outline: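 GeneBLAzer FXR-UAS-bla HEK 293T, CDCA-stimulated (50 uM final). Compound treatment 16 h, 37 °C. Detection: beta-lactamase cleavage of B/G FRET substrate, fluorescence.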

[6] = qHTS assay to identify small molecule agonists of the farnesoid-X-receptor (FXR) signaling pathway - cell viability counter screen (AID 743218); further: nearly all actives have a fitted effect of over 45% in size
Outline: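 Parallel cytotoxicity test: compound-treated (16 h, 37 C) HEK 293T FXR-bla reporter cells were lysed with CellTiter-Glo and luminescence recorded.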

[7] = biological target: Bile acid receptor (Homo sapiens) (UniProt Q96RI1); assay: qHTS assay to identify small molecule agonists of the farnesoid-X-receptor (FXR) signaling pathway (AID 743220; active means well fitted activation curve with a large enough effect in the signal ratio in the repeat runs, not every such curve was filed as active; the % refers to the signal ratio)
Outline: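 Beta-lactamase reporter under UAS control in GeneBLAzer FXR HEK 293T cells (5000/well) measured with LiveBLAzer FRET substrate after 2 h at room temperature. Compound exposure lasted 16 h at 37C.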

[8] = qHTS assay to identify small molecule antagonists of the farnesoid-X-receptor (FXR) signaling pathway - cell viability counter screen (AID 743221; active means well fitted cell-killing curve with a large enough effect in the repeat runs, not every such curve was filed as active; further: nearly all actives have a fitted effect of over 50% in size)
Outline: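 Luminescence from CellTiter-Glo measures cytotoxicity in GeneBLAzer FXR-UAS-bla HEK 293T cells. Cells were exposed to compounds with 50 uM chenodeoxycholic acid (final) for 16 h at 37 C, in wells also used for the reporter readout.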

[9] = biological target: Vitamin D3 receptor (Homo sapiens) (UniProt P11473); assay: qHTS assay to identify small molecule agonists of the vitamin D receptor (VDR) signaling pathway (AID 743222; calls by dose curve)
Outline: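 In VDR-bla cells, compound-induced beta-lactamase expression is quantified by FRET substrate fluorescence. Treatment lasts 16 h at 37C; substrate develops 2 h at room temperature.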

[10] = biological target: Vitamin D3 receptor (Homo sapiens) (UniProt P11473); assay: qHTS assay to identify small molecule antagonists of the vitamin D receptor (VDR) signaling pathway (AID 743223; active means well fitted inhibition curve with a large enough effect in the signal ratio in the repeat runs, not every such curve was filed as active; the % refers to the signal ratio)
Outline: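 Antagonist mode uses 1alpha,25-dihydroxyvitamin D3 at 3 nM final as stimulus. VDR-bla cells receive compounds in DMSO, incubate 16 h at 37C, then a beta-lactamase FRET substrate for 2 h at room temperature before fluorescence measurement.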

[11] = qHTS assay to identify small molecule agonists of the vitamin D receptor (VDR) signaling pathway - cell viability counter screen (AID 743224); further: nearly all actives have a fitted effect of over 50% in size; further: potency means the concentration at half of the fitted maximal effect
Outline: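 Plated VDR-bla cells (4 h, 37C) received compound, incubated 16 h, then LiveBLAzer substrate 2 h RT; CellTiter-Glo added afterwards, luminescence read at 30 min.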

[12] = qHTS assay to identify small molecule antagonists of the vitamin D receptor (VDR) signaling pathway - cell viability counter screen (AID 743225); further: nearly all actives have a fitted effect of over 50% in size
Outline: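 Read-out: CellTiter-Glo luminescence measured 30 min after reagent addition at room temperature. Cells were VDR-bla HEK 293T exposed 16 h at 37C, 5% CO2, to compound with 3 nM final calcitriol agonist.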

[13] = qHTS assay to identify small molecule agonists of the NFkB signaling pathway (AID 1159509; active means well fitted curve in the direction sought with a large enough effect in the signal ratio in the repeat runs, not every such curve was filed as active; the % refers to the signal ratio; further: series mostly up to about 61 µM)
Outline: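 NFkB-bla ME-180 cells with a beta-lactamase reporter under an NF-kB response element were plated overnight, treated with compounds in DMSO for 5 hr at 37 C, then loaded with FRET substrate for 1.5 hr at room temperature.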

[14] = qHTS assay to identify small molecule agonists of the endoplasmic reticulum stress response signaling pathway (AID 1159516; active means well fitted activation curve with a large enough effect in the signal ratio in the repeat runs, not every such curve was filed as active; the % refers to the signal ratio)
Outline: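 An ESRE-bla HeLa cell assay: compounds were pin-transferred from DMSO onto overnight-plated cells and left 5 hr at 37 C. Substrate was then loaded for 2 hr at room temperature before reading fluorescence at 460 nm and 530 nm.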

[15] = qHTS assay to identify small molecule agonists of the endoplasmic reticulum stress response signaling pathway - cell viability counter screen (AID 1159517; calls by dose curve; further: nearly all actives have a fitted effect of over 50% in size; further: potency means the concentration at half of the fitted maximal effect)
Outline: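 Luminescence readout: CellTiter-Glo, 30 min RT, same wells as the ESRE-bla reporter read. HeLa ESRE-bla, 1,500 cells/well, o/n 37 C; cpd 5 hr 37 C/5% CO2.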

[16] = qHTS assay to identify small molecule antagonists of the retinoid-related orphan receptor gamma (ROR-gamma) signaling pathway - cell viability counter screen (AID 1159520); further: nearly all actives have a fitted effect of over 50% in size
Outline: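 Tet-on ROR gamma CHO cells (1,000/well) were plated 4 hr, given compounds in DMSO for 2 hr at 37 C, then induced with 1 uM final doxycycline for 16 hr. Viability was read as ATP by CellTiter-Glo luminescence after 30 min.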

[17] = biological target: Nuclear receptor ROR-gamma (Homo sapiens) (UniProt P51449); assay: qHTS assay to identify small molecule antagonists of the retinoid-related orphan receptor gamma (ROR-gamma) signaling pathway (AID 1159521; further: nearly all actives have a fitted effect of over 50% in size; further: potency means the concentration at half of the fitted maximal effect)
Outline: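 CHO Tet-on RORγ, RORE-luc reporter. Cpd 2 h pre-incubation, then dox hyclate 1 uM final, 16 h, 37 C/5% CO2. ONE-Glo luminescence; decrease = antagonist.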

[18] = qHTS assay to identify small molecule agonists of the AP-1 signaling pathway - cell viability counter screen (AID 1159525; calls by dose curve; further: nearly all actives have a fitted effect of over 55% in size; further: potency means the concentration at half of the fitted maximal effect)
Outline: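 ME-180 AP-1-bla, 2500 cells/well, Opti-MEM + 0.5% dialyzed FBS; overnight 37 °C; cpd 15-pt titration, 5 h 37 °C; CellTiter-Glo 30 min RT; luminescence read; normalised to TOAB and DMSO controls.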

[19] = qHTS assay to identify small molecule agonists of the AP-1 signaling pathway (AID 1159526; calls by dose curve)

Measured: Potency

Chain of Vitamin D3 receptor (Homo sapiens) (P11473 whole entry, looked up): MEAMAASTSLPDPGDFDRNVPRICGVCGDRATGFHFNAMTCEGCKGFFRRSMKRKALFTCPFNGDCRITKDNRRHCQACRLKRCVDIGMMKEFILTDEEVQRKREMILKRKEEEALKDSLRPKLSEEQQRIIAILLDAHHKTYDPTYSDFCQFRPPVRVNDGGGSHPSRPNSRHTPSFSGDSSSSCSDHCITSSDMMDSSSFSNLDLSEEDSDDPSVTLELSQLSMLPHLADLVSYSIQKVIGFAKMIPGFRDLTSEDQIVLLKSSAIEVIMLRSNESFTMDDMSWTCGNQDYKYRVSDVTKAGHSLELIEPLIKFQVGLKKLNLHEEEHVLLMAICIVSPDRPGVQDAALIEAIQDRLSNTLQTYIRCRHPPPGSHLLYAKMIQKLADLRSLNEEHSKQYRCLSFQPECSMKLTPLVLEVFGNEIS
Chain of Bile acid receptor (Homo sapiens) (Q96RI1 whole entry, looked up): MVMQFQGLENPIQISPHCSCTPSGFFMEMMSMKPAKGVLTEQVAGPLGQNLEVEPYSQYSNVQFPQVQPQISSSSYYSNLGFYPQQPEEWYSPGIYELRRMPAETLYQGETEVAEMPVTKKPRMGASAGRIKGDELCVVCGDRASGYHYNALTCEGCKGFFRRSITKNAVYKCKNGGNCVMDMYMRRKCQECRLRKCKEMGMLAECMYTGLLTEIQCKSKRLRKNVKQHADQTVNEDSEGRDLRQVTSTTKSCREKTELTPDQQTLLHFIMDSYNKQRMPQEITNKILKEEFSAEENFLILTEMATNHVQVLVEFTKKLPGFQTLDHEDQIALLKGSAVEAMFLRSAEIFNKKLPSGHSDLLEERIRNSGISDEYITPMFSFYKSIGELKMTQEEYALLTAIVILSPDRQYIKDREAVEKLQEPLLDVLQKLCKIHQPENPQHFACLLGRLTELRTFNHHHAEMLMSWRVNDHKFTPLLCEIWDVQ
Chain of Peroxisome proliferator-activated receptor delta (Homo sapiens) (Q03181 whole entry, looked up): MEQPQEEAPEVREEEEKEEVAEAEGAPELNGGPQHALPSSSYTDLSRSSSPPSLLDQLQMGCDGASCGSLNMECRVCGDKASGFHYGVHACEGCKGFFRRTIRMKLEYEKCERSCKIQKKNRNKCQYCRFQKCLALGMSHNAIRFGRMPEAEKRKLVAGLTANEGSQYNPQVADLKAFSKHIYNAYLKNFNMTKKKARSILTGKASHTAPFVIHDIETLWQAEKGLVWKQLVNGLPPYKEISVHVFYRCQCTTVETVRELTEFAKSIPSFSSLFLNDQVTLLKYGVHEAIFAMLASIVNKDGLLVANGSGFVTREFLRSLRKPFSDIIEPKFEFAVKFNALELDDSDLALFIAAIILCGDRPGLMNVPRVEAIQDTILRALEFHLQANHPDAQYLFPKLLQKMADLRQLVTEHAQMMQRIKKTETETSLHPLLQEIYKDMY

CCOC(=O)c1ccc(I)cc1
not listed: [19]
inactive: all other assays above

CC1(C)S[C@@H]2[C@H](NC(=O)C(c3ccccc3)S(=O)(=O)O)C(=O)N2[C@H]1C(=O)O (stereo partly drawn)
not listed: [2] | [4] | [5] | [7]
inactive: all other assays above

Cc1ccc(OC(=O)c2ccccc2O)cc1
not listed: [5] | [7] | [11] | [12] | [18]
inactive: all other assays above

COc1cc(N)c(Cl)cc1C(=O)NC1CCN(CCCOc2ccc(F)cc2)CC1OC (stereo not drawn)
inactive: [2] | [8] | [12] | [13] | [14] | [15] | [16] | [17] | [18] | [19]

C[C@H]1C[C@H](O)c2ccsc2S1(=O)=O
not listed: [3] | [5] | [7] | [9] | [10]
inactive: all other assays above

CCCCCC#CC(=O)OC
not listed: [2] | [4] | [5] | [7] | [10]
inactive: all other assays above

CCCCCCCCC(CCCCCC)C(=O)O (stereo not drawn)
active: [15] 54.9 µM | [18] 49 µM
inactive: [3] | [7] | [9] | [10] | [13] | [14] | [16] | [17]

Brc1cc(Br)c(Oc2cc(Br)c(Br)cc2Br)cc1Br
inactive: [6] | [8] | [12] | [13] | [14] | [15] | [16] | [17] | [18]
active: [3] 23.9 µM | [11] 23.9 µM

CC(CCC(=O)O)C(=O)O (stereo not drawn)
not listed: [9] | [10] | [18]
inactive: all other assays above

C1C[C@@H]2[C@H]3CC[C@H](C3)[C@@H]2C1
not listed: [2] | [5] | [7] | [19]
inactive: all other assays above

O=C(/C=C/c1ccccc1)OCCc1ccccc1
not listed: [2] | [4] | [5] | [6] | [7] | [9] | [10]
inactive: all other assays above

Nc1nnc(-c2ccc([N+](=O)[O-])o2)o1
active: [17] 6.86 µM
not listed: [5] | [6] | [7] | [19]
inactive: all other assays above

N#CCc1ccc(Cl)cc1Cl
not listed: [4] | [5] | [7] | [10] | [18]
inactive: all other assays above

CN1CCCN=C1COC(=O)C(O)(c1ccccc1)C1CCCCC1 (stereo not drawn)
not listed: [1] | [3] | [4] | [9] | [10]
inactive: all other assays above

CC(C)=CCC1C(=O)N(c2ccccc2)N(c2ccccc2)C1=O
not listed: [2] | [3] | [4] | [5] | [7] | [10]
inactive: all other assays above

CCOC(=O)[C@H](CCc1ccccc1)N[C@@H](C)C(=O)N(CC(=O)O)C1Cc2ccccc2C1
inactive: [9] | [10] | [11] | [12] | [13] | [14] | [15] | [16] | [17] | [19]
active: [18] 19 µM

Nc1ncnc2c1ncn2[C@H]1CC[C@@H](CO)O1
not listed: [3] | [12]
inactive: all other assays above

CC(C)(c1ccccc1)c1ccccc1
not listed: [2] | [4] | [5] | [7]
inactive: all other assays above
